Experimental data published in article PMC7862700, “An all-to-all approach to the identification of sequence-specific readers for epigenetic DNA modifications on cytosine”.

Legend:
Assay in all cases: DAPPL (digital affinity profiling via proximity ligation, sequencing); 10 mM Tris-HCl pH 7.5, 50 mM NaCl, 1 mM DTT, 4% glycerol, room temperature, 30 min; GST-TFs on glutathione beads, 16-mer random dsDNA library, 0.1% formaldehyde crosslink after washing; high values mean tight binding
[1] = target: T1, FEV (Homo sapiens, UniProt Q99581 1-238); details: protein: recombinant; tags: N-terminal GST; dsDNA, one strand shown
T1 sequence: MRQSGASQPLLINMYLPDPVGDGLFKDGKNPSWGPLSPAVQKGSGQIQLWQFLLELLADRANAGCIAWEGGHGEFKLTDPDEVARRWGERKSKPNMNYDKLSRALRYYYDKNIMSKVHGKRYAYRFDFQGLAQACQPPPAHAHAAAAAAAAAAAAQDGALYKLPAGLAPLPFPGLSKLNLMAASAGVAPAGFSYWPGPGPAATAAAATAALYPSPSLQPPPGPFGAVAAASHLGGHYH
Method in brief: (§1)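 The binding signal reported is, for every hexamer, its read frequency for a factor over its read frequency for the tag-only sample. Reads came from pools of yeast-expressed, GST-fused human transcription factors on glutathione beads, barcoded with DNA and mixed with that sample, which were incubated with 200 nmole of a random double-stranded 16-mer DNA library in Tris/NaCl/DTT/glycerol buffer at room temperature for 30 min. After washing, the pools were crosslinked with 0.1% formaldehyde, proximity-ligated with BsaI/T4 ligase for 1 h at 37 °C, PCR-amplified and sequenced on an Illumina NextSeq500.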

[2] = target: ETV5 (Homo sapiens, UniProt P41161 1-510); details: protein: recombinant; tags: N-terminal GST; dsDNA, one strand shown
Method in brief: as §1

[3] = target: HSF1 (Homo sapiens, UniProt Q00613 1-529); details: protein: recombinant; tags: N-terminal GST; chain copies: 3; dsDNA, one strand shown
Method in brief: as §1

[4] = target: T2, SPIC (Homo sapiens, UniProt Q8N5J4 1-248); details: protein: recombinant; tags: N-terminal GST; dsDNA, one strand shown
T2 sequence: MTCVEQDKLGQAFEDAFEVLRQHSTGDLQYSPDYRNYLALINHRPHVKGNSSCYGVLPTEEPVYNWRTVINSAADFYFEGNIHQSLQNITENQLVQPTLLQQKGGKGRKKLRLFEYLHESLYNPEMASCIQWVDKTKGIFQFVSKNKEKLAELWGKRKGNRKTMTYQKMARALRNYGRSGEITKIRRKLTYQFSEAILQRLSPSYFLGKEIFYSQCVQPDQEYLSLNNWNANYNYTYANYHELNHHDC
Method in brief: as §1

[5] = target: ELF4 (Homo sapiens, UniProt Q99607 1-663); details: protein: recombinant; tags: N-terminal GST; dsDNA, one strand shown
Method in brief: as §1

[6] = target: T3, ELK4 (Homo sapiens, UniProt P28324-2 1-405); details: protein: recombinant; tags: N-terminal GST; dsDNA, one strand shown
T3 sequence: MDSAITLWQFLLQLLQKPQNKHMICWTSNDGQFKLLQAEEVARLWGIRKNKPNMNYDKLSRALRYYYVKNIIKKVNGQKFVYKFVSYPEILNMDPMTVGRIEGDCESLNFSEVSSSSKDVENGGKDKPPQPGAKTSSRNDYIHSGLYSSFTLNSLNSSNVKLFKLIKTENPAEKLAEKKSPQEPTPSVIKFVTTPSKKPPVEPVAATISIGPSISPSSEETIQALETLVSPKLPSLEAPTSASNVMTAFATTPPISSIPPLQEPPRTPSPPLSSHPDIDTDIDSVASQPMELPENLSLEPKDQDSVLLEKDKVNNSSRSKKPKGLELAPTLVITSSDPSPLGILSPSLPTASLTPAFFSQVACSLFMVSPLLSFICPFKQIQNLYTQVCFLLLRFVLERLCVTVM
Method in brief: as §1

[7] = target: T4, ETV2 (Homo sapiens, UniProt O00321 1-342); details: protein: recombinant; tags: N-terminal GST; dsDNA, one strand shown
T4 sequence: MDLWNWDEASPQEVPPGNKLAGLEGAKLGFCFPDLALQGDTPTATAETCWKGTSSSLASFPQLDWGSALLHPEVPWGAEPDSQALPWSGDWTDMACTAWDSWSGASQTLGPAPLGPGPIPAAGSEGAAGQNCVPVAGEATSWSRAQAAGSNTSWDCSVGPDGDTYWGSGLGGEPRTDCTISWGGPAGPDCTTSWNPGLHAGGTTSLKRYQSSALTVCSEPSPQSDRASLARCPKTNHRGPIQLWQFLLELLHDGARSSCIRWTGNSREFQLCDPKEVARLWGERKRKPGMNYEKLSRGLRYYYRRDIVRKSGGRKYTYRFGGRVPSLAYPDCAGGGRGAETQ
Method in brief: as §1

[8] = target: T5, ELF3 (Homo sapiens, UniProt P78545 1-371); details: protein: recombinant; tags: N-terminal GST; dsDNA, one strand shown
T5 sequence: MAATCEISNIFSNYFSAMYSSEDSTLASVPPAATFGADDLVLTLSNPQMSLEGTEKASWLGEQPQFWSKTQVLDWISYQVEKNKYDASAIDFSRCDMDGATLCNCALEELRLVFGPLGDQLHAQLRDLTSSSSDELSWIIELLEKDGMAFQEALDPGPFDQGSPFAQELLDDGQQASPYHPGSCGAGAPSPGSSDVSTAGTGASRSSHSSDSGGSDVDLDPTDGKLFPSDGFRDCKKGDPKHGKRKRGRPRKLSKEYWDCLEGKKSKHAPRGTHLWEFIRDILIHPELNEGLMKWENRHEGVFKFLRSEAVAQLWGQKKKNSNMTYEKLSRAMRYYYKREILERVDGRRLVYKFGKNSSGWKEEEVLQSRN
Method in brief: as §1

[9] = target: CRX (Homo sapiens, UniProt O43186 1-299); details: protein: recombinant; tags: N-terminal GST; dsDNA, one strand shown
Method in brief: as §1

[10] = target: ETV1 (Homo sapiens, UniProt P50549 1-477); details: protein: recombinant; tags: N-terminal GST; dsDNA, one strand shown
Method in brief: as §1

[11] = target: T6, ERF (Homo sapiens, UniProt P50548 1-548); details: protein: recombinant; tags: N-terminal GST; dsDNA, one strand shown
T6 sequence: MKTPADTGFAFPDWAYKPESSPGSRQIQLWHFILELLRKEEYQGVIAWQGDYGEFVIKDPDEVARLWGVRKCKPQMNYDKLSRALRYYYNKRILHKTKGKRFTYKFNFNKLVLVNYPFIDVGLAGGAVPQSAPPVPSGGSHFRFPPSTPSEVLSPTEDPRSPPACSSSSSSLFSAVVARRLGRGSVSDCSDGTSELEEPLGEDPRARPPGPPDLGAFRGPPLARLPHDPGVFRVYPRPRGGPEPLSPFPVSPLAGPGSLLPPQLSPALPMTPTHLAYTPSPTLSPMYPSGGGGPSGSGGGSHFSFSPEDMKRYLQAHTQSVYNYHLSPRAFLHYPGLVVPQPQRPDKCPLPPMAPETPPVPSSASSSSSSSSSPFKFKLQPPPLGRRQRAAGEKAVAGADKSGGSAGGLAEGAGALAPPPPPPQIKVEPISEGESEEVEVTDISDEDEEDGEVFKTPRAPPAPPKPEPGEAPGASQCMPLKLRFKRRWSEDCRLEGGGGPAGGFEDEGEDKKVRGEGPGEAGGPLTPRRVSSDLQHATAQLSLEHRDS
Method in brief: as §1

[12] = target: T7, ETV3L (Homo sapiens, UniProt Q6ZN32 1-361); details: protein: recombinant; tags: N-terminal GST; dsDNA, one strand shown
T7 sequence: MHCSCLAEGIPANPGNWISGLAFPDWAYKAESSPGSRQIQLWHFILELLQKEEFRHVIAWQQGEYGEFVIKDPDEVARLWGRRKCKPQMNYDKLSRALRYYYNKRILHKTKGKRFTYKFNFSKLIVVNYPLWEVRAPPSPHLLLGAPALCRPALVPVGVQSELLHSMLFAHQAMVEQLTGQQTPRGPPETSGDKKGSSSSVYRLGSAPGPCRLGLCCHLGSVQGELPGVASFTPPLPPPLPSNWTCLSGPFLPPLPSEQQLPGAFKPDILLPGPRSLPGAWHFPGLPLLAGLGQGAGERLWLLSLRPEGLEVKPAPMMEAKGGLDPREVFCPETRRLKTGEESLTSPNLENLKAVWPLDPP
Method in brief: as §1

[13] = target: T8, ETS2 (Homo sapiens, UniProt P15036 1-469); details: protein: recombinant; tags: N-terminal GST; dsDNA, one strand shown
T8 sequence: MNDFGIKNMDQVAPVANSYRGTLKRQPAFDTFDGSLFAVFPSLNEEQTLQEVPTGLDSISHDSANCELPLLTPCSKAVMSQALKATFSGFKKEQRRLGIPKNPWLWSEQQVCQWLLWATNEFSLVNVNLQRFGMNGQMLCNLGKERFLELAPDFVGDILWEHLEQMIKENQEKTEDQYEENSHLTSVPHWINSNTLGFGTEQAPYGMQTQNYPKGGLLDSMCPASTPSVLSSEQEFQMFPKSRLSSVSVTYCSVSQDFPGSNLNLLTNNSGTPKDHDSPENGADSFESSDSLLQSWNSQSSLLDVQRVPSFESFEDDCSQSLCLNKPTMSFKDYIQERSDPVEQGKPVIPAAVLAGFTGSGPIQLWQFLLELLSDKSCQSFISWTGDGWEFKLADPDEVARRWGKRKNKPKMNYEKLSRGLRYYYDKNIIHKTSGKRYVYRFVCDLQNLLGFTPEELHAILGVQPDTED
Method in brief: as §1

[14] = target: T9, SPDEF (Homo sapiens, UniProt O95238 1-335); details: protein: recombinant; tags: N-terminal GST; dsDNA, one strand shown
T9 sequence: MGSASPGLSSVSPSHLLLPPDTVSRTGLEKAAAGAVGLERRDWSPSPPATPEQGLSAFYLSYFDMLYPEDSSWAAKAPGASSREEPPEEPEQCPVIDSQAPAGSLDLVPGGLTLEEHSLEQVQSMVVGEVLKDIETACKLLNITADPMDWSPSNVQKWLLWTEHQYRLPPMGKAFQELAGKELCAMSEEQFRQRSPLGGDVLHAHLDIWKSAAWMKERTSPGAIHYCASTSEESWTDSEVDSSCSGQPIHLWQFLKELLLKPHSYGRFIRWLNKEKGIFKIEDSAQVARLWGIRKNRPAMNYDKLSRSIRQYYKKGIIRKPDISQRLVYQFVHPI
Method in brief: as §1

[15] = target: T10, ETV7 (Homo sapiens, UniProt Q9Y603 1-341); details: protein: recombinant; tags: N-terminal GST; dsDNA, one strand shown
T10 sequence: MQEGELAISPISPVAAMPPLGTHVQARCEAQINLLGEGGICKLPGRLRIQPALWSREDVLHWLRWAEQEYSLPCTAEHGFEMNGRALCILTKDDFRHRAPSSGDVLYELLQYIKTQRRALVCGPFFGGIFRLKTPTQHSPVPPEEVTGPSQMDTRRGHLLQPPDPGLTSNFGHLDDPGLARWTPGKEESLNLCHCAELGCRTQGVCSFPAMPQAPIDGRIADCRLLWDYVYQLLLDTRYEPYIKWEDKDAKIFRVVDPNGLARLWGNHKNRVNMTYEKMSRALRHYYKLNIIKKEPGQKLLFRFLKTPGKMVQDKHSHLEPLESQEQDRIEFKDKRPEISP
Method in brief: as §1

[16] = target: T11, ELF5 (Homo sapiens, UniProt Q9UKW6-2 1-255); details: protein: recombinant; tags: N-terminal GST; dsDNA, one strand shown
T11 sequence: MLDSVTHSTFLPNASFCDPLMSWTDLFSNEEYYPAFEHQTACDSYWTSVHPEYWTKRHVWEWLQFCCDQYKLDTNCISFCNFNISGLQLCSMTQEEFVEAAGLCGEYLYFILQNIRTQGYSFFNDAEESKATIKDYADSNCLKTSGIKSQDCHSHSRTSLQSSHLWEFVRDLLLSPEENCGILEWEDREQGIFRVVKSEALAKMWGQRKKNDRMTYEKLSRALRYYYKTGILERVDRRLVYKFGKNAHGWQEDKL
Method in brief: as §1

[17] = target: T12, ETV3 (Homo sapiens, UniProt P41162-2 1-143); details: protein: recombinant; tags: N-terminal GST; dsDNA, one strand shown
T12 sequence: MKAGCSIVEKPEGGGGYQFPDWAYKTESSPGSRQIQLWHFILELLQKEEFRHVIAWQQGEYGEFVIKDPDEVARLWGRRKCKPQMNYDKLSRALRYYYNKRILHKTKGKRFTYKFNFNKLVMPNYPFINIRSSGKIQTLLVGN
Method in brief: as §1

[18] = target: ETV6 (Homo sapiens, UniProt P41212 1-452); details: protein: recombinant; tags: N-terminal GST; dsDNA, one strand shown
Method in brief: as §1

Chain of ETV5 (P41161 whole entry): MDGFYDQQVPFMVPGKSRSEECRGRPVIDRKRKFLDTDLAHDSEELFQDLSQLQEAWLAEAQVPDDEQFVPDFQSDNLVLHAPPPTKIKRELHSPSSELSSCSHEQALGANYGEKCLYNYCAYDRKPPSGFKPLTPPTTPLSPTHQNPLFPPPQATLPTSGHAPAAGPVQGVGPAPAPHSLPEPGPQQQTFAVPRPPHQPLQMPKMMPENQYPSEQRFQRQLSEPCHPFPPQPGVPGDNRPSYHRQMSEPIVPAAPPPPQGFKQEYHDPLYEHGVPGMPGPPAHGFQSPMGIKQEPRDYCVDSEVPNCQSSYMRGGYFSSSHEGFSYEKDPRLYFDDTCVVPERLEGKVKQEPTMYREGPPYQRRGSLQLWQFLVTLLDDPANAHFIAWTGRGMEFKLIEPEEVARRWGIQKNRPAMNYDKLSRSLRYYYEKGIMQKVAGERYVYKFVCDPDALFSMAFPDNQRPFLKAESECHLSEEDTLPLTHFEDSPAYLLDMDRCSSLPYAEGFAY
Chain of ELF4 (Q99607 whole entry): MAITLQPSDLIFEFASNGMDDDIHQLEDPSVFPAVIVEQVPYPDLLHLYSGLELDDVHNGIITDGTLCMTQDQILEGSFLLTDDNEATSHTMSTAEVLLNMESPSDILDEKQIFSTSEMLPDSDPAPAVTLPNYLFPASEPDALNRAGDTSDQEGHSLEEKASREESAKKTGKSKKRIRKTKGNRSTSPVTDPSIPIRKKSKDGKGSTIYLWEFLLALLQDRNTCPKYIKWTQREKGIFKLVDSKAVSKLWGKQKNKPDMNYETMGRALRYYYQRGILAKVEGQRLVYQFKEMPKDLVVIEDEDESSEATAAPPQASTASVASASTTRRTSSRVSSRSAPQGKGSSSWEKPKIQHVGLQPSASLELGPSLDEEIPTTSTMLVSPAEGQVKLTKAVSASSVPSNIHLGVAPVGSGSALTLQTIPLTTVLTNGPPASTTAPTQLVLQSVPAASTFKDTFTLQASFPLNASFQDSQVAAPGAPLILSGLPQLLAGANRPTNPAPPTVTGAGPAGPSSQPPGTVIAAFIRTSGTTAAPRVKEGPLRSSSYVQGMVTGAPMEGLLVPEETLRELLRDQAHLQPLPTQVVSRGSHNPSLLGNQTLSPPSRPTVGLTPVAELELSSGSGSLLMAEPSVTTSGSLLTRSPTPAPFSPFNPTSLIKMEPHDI
Chain of ETV6 (P41212 whole entry): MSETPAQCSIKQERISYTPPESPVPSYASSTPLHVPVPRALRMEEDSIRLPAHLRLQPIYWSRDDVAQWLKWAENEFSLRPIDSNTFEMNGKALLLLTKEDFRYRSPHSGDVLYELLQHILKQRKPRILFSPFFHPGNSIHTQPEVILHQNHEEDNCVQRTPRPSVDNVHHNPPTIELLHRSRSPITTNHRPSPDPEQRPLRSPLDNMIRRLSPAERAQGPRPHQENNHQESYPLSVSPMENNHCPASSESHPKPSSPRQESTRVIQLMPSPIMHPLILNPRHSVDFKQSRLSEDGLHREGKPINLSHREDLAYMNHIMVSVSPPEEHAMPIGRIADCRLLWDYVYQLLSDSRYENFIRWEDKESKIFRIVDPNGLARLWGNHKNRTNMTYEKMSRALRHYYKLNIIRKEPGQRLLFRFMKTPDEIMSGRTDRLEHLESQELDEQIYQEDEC
Chain of HSF1 (Q00613 whole entry): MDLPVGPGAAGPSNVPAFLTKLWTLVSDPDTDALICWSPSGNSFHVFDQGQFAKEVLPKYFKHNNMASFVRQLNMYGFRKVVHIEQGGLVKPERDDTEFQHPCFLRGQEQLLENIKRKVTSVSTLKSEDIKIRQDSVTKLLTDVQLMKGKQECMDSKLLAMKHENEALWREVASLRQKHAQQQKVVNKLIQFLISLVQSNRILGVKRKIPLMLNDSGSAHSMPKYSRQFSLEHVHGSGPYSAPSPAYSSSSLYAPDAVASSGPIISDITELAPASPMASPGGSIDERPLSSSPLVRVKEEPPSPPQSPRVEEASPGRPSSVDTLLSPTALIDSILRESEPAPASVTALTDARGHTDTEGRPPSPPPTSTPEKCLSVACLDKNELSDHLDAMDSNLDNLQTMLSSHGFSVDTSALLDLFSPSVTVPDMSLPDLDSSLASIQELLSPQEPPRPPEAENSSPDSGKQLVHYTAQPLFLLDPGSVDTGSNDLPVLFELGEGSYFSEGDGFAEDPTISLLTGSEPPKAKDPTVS
Chain of CRX (O43186 whole entry): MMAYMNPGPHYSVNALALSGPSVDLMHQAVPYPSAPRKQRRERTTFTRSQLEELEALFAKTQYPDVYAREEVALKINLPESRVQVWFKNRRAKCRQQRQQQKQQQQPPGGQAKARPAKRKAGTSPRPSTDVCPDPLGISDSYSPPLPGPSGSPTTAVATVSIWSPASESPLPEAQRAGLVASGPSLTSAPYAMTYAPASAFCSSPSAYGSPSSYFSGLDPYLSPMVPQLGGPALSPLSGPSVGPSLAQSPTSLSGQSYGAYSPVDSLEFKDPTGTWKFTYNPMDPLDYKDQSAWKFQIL
Chain of ETV1 (P50549 whole entry): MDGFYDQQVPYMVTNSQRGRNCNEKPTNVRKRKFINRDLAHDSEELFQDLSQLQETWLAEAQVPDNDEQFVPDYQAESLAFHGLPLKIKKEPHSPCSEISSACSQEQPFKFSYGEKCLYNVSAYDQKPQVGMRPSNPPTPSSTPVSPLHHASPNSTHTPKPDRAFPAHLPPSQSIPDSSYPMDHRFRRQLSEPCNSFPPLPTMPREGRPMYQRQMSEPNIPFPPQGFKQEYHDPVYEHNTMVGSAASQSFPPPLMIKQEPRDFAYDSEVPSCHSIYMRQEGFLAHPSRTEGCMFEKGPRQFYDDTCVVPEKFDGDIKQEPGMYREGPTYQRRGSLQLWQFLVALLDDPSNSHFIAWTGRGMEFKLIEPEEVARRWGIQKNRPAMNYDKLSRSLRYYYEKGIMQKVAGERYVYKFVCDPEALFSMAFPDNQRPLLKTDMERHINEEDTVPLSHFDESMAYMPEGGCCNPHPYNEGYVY

**Q.** How did the binding signal [1] turn out when ACTTCA was run?
**A.** 1.38 fold enrichment (6-mer frequency, TF over GST control)

**Q.** What about the binding signal [2] of the same sequence?
**A.** 1.42 fold enrichment (6-mer frequency, TF over GST control)

**Q.** What about the binding signal [3] of the same sequence?
**A.** 1.18 fold enrichment (6-mer frequency, TF over GST control)

**Q.** What about the binding signal [4] of the same sequence?
**A.** 1.55 fold enrichment (6-mer frequency, TF over GST control)

**Q.** And the binding signal [5]?
**A.** 1.33 fold enrichment (6-mer frequency, TF over GST control)

**Q.** And the binding signal [6]?
**A.** 1.56 fold enrichment (6-mer frequency, TF over GST control)

**Q.** And the binding signal [7]?
**A.** 1.37 fold enrichment (6-mer frequency, TF over GST control)

**Q.** What about the binding signal [8] of the same sequence?
**A.** 1.44 fold enrichment (6-mer frequency, TF over GST control)

**Q.** What about the binding signal [9] of the same sequence?
**A.** 1.17 fold enrichment (6-mer frequency, TF over GST control)

**Q.** What about the binding signal [10] of the same sequence?
**A.** 1.48 fold enrichment (6-mer frequency, TF over GST control)

**Q.** What about the binding signal [11] of the same sequence?
**A.** 1.33 fold enrichment (6-mer frequency, TF over GST control)

**Q.** And the binding signal [12]?
**A.** 1.4 fold enrichment (6-mer frequency, TF over GST control)

**Q.** What about the binding signal [13] of the same sequence?
**A.** 1.42 fold enrichment (6-mer frequency, TF over GST control)

**Q.** What about the binding signal [14] of the same sequence?
**A.** 1.37 fold enrichment (6-mer frequency, TF over GST control)

**Q.** And the binding signal [15]?
**A.** 1.54 fold enrichment (6-mer frequency, TF over GST control)

**Q.** What about the binding signal [16] of the same sequence?
**A.** 1.4 fold enrichment (6-mer frequency, TF over GST control)

**Q.** And the binding signal [17]?
**A.** 1.29 fold enrichment (6-mer frequency, TF over GST control)

**Q.** And the binding signal [18]?
**A.** 1.35 fold enrichment (6-mer frequency, TF over GST control)
